Data from PubChem BioAssay (NCI).
The panel holds about 83,000 compounds, 20% with a hit somewhere; the sample as a whole holds those more often.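 Each cell line was grown in a 96-well plate and treated with one concentration of compound for 48 hours. Values below 10 were considered active.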 Values without a mark were called inactive. Activity calls are given as the source filed them.

Legend:
Assay in all cases: NCI-60 one-dose screen, 48 h (100 = growth as untreated, 0 = no growth, -100 = all killed)
Details in all cases: 10 µM unless noted
SK-MEL-2 melanoma = test system: SK-MEL-2 melanoma
SN12C renal = test system: SN12C renal
UO-31 renal = test system: UO-31 renal
TK-10 renal = test system: TK-10 renal
ACHN renal = test system: ACHN renal
CAKI-1 renal = test system: CAKI-1 renal
A498 renal = test system: A498 renal
CCRF-CEM leukemia = test system: CCRF-CEM leukemia
MOLT-4 leukemia = test system: MOLT-4 leukemia
SR leukemia = test system: SR leukemia
RPMI-8226 leukemia = test system: RPMI-8226 leukemia
OVCAR-8 ovarian = test system: OVCAR-8 ovarian
OVCAR-5 ovarian = test system: OVCAR-5 ovarian
OVCAR-4 ovarian = test system: OVCAR-4 ovarian
SK-OV-3 ovarian = test system: SK-OV-3 ovarian
IGROV1 ovarian = test system: IGROV1 ovarian
OVCAR-3 ovarian = test system: OVCAR-3 ovarian
HS 578T breast = test system: HS 578T breast
NCI/ADR-RES ovarian = test system: NCI/ADR-RES ovarian

| Compound | growth (SK-MEL-2 melanoma) | growth (SN12C renal) [%] | growth (UO-31 renal) | growth (TK-10 renal) | growth (ACHN renal) | growth (CAKI-1 renal) | growth (A498 renal) | growth (CCRF-CEM leukemia) [%] | growth (MOLT-4 leukemia) [%] | growth (SR leukemia) | growth (RPMI-8226 leukemia) | growth (OVCAR-8 ovarian) [%] | growth (OVCAR-5 ovarian) | growth (OVCAR-4 ovarian) [%] | growth (SK-OV-3 ovarian) | growth (IGROV1 ovarian) | growth (OVCAR-3 ovarian) [%] | growth (HS 578T breast) [%] | growth (NCI/ADR-RES ovarian) |
| --- | --- | --- | --- | --- | --- | --- | --- | --- | --- | --- | --- | --- | --- | --- | --- | --- | --- | --- | --- |
| COc1cc(-c2nc(-c3ccccc3)[nH]c2-c2ccnc(NCCCNS(=O)(=O)c3cccc(F)c3)n2)ccc1F | 105% | 93.8 | 89.2% | 137% | 88.7% | 106% | 68.9% | 66 | 54.4 | 77.1% | 62.4% | 86 | 118% | 104 | 136% | -69.7% (active) | 109 | 103 | 92.1% |
| C#CCN(C)CCCOc1ccc(NCc2ccc(/C=C/C(=O)NO)cc2)cc1Cl | -6.42% (active) | 12.1 | -57.4% (active) |  | -41.4% (active) | -35.9% (active) | -72.2% (active) | 10.7 | 15.7 | 9.72% (active) | 8.55% (active) | 11.9 | 6.62% (active) | 22.4 | -11.3% (active) | -35.7% (active) | 11 | 10.7 | -8.39% (active) |
| O=C(CCCCCCNC(=O)c1csc(Br)n1)NO | 57.3% | 73.4 | 22.7% | -3.87% (active) | 13.9% | 21% | -4.04% (active) | 16.1 | 17.4 | 23.9% | 2.81% (active) | 23.5 | 20.2% | 69.6 | 56.3% | 36.4% |  | 58.3 | 9.08% (active) |
| Fc1cccc(Cl)c1/C=N/Nc1nc(N/N=C/c2c(F)cccc2Cl)nc(N2CCCCC2)n1 | -25.8% (active) | 23.2 | 9.02% (active) | 27.2% | 4.21% (active) | 14.1% | 52.8% | 22.3 | 13.7 | 16.1% | 3.27% (active) | 25.8 | 27.8% | 21 | 39.1% | 17.7% |  | 33.3 | 15.2% |
| O=C(COc1ccc(/C=C2\C(=O)Nc3ccc(Cl)cc32)cc1)Nc1ccc(Cl)cc1 | 88.6% | 53 | 50.8% | 112% | 33.3% | 34.8% | 72.4% | 47.2 | 55.5 | 44.9% | 68.7% | 60.1 | 69.8% | 59.2 | 88.3% | 59.8% |  | 77.6 | 59.6% |
| O=C(CCCCCC/C=C\c1csc(Br)n1)NO | 101% | 98.2 | 60.6% | 59.4% | 82.8% | 78.7% | 87.1% | 52.7 | 63.7 | 50.6% | 53.9% | 76 | 80.1% | 87.5 | 95.1% | 81.9% |  | 87.1 | 64.6% |
| COc1ccc(/C=N/NC(=O)CSc2nc(-c3cnccn3)cc(-c3cccs3)c2C#N)cc1OC | 102% | 91.1 | 89% | 123% | 83% |  | 38.2% | 93.9 | 90.8 | 81.8% | 70.5% | 84.7 | 104% | 97.6 | 120% | 104% | 99 | 69.8 | 96.6% |
| Cc1ccc(OCc2occc2C(=O)N2CCOCC2)cc1 | 107% | 103 | 90.9% | 97.3% | 111% | 93.7% | 98.1% | 94.5 | 109 | 104% | 97.7% | 113 | 102% | 103 | 109% | 104% |  | 104 | 107% |
